# Source: PubChem (several laboratories)
# An excerpt weighted towards active compounds, which were near 3.8% of everything screened.
# HSP90 inh – blocks HSP90-mediated luciferase refolding in reticulocyte lysate. AID 1789. Rabbit reticulocyte lysate, luciferase refolding luminescence, 3 h. inhibition, % at 5.6 µM. 290,000 tested, 0.91% active;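 active = inhibition above the screen-wide mean plus 3 SD, computed separately per campaign, cut at about 16% in these data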;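 also: 0% = DMSO wells and 100% = 60 µM geldanamycin wells; inhibitors lower the luminescence because luciferase stays unfolded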
# p-CIP stab down – compounds decreasing mouse p/CIP protein stability | Q05BA5 | decrease of EGFP signal, % at 10 µM | F442A p/CIP-EGFP cells, EGFP fluorescence, 16 h | 290,000 tested, 0.01% active | AID 1984;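 active = EGFP signal decrease of at least 30% at 10 µM or well 3 SD below plate mean, unless failing retest; inactive = the rest, including hits failing retest or dose response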
# NALP1 inh – blocks the NALP1 inflammasome reconstituted in yeast; S. cerevisiae NALP1/ASC/caspase-1 growth, X-gal OD620, 72 h; inhibition, % at 10 µM; 280,000 tested, 0.61% active; in the data active = inhibition mostly above about 24%, no sharp cut-off; inactive = mostly below about 32%
# HSF1 activator – increases HSF-1 driven luciferase reporter signal; NIH3T3-HGL HSF-1 luciferase reporter, MG132, 8 h; 100% = twice DMSO control signal; 300,000 tested, 1.7% active; activation, % at 9 µM;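 active = mean replicate activation of at least 50% with a set share of replicates each reaching 50%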;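 also: 0% = median of the neutral control wells and 100% = twice that signal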
# Hsp70 act – transcriptional activators of Hsp70; HeLa Hsp70 promoter luciferase reporter, luminescence; scaled: vehicle 0, proteasome-inhibitor control 100%; activation, % at 10 µM; 200,000 tested, 0.04% active;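 active = activation above the mean across all tested compounds plus 3 SD, cutoff set per campaign, cut at about 5.5% in these data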;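 also: 100% = MG132 at 30 µM as the positive control and 0% = DMSO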
# HSF1 inhib – HSF1 inhibition. NIH3T3-HGL HSE-luciferase, MG132-induced, luminescence 8 h; stronger effect = lower value. activity change, negative = inhibition, % at 7.5 µM (by protocol). 300,000 tested, 0.77% active. AID 2098;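 active = more than half of replicate wells show activity change below -50%, luminescence cut by over half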;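 also: luciferase reports HSF-1 transcriptional activity via heat shock element; 0% = median of DMSO wells and -100% = zero luminescence signal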
# Hsp70 act DR – dose response of Hsp70 transcriptional activators | shares compounds with Hsp70 act | 70 tested, 10% active | HeLa hsp70.1pr-luc reporter, luciferase luminescence | calls only at 99 µM;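 active = over 50% activation at some tested dose; inactive = under 50% activation at every tested dose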
# An asterisk follows results filed as active; i = inactive; ? = inconclusive; . = no result given; + = active, no number.
SMILES,HSP90 inh,p-CIP stab down,NALP1 inh,HSF1 activator,Hsp70 act,HSF1 inhib,others
COc1ccc(/C=C/C(=O)NC(=S)NNC(=O)c2cc(OC)c(OC)c(OC)c2)cc1OC,3,-6,13,20,.,7,
COc1ccc(Cl)cc1NC(=O)C[n+]1ccccc1,-4,-4,8,17,.,-3,
CCOC(=O)c1ccc(N/C=C2/CCCC(C)C2=O)cc1 (configuration not stated),12,-8,6,5,0,12,
CCOC(=O)C1(C/C(C)=N/NC(N)=O)CC(C)OC1=O (configuration not stated),10,-15,27,1,5.7*,11,Hsp70 act DR=i
CCCC(=O)N1CCN(c2ccc(NC(=O)c3ccc([N+](=O)[O-])o3)cc2)CC1,-1,-12,-6,8,15*,-11,Hsp70 act DR=i
CCN1C/C(=C/c2ccc(OC)c(O)c2)C(=O)/C(=C/c2ccc(OC)c(O)c2)C1,14,-13,13,-79,644*,-79*,Hsp70 act DR=+
O/N=C\c1cccn1-c1nccs1,0,-12,5,22,0,3,
Fc1ccc(-c2c[nH]c(=S)n2Cc2ccccc2)cc1,0,-13,29,-4,1,3,
Cc1ccc2[nH]c3c(c2c1)CN(C(C)C)CC3,16*,-13,19,-17,.,-3,
O=C(Nc1ccc(S(=O)(=O)NCc2ccccc2)cc1)C1CCCCC1,-2,-8,32*,-15,.,3,
CCCC(=O)Nc1cnc(NC(=O)c2cccc(F)c2)cc1C,17*,-12,34,6,0,6,
O=c1c(Oc2ccccc2)coc2cc(O)cc(O)c12,.,.,.,4,.,-8,
CC1(C)CC(=O)C2=C(C1)Nc1ccccc1NC2c1ccccn1 (configuration not stated),1,1,-2,-5,0,-1,
O=C(/C=C/c1ccc([N+](=O)[O-])cc1)Nc1cccc(C(=O)Nc2ccccc2C(=O)O)c1,2,-12,28*,-30,.,-20,
CC(Sc1nc2ccccc2c(=O)n1C)C(=O)N(C)C1CCCCC1 (configuration not stated),.,.,.,-6,.,0,
Cc1ccc(NC(=O)CCCCCN2C(=O)c3ccccc3C2=O)nc1,-5,2,17,54*,0,10,
CCN(CC)c1ccc(NC(=O)c2cccc(C)c2OC)c(C)c1,-1,-2,29*,-6,0,2,
O=C(NCCc1ccc(Cl)cc1)c1cc(-c2ccccn2)nc2ccccc12,2,-9,5,4,.,17,
Cc1cc(C(F)(F)F)nn1CC(=O)Nc1ccc2c(c1)OCO2,-3,-17,6,-25,.,-7,
CC(=O)Nc1sc2c(c1-c1nc3ccccc3s1)CCN(C(C)C)C2,3,-268,48*,.,7.5*,.,Hsp70 act DR=i
CCC1CCC/C1=N\NC(=O)c1ccccc1C (configuration not stated),.,.,.,18,.,8,
O=c1c(Br)c(Br)cnn1-c1ccccc1,-8,52,-17,.,7.4*,.,Hsp70 act DR=i
Cc1cccc(-c2nc(CS(=O)CC(=O)N3CC(C)CC(C)C3)c(C)o2)c1 (configuration not stated),0,3,26,-10,.,7,
Cc1cc(Cl)c2oc(C(=O)N(C)Cc3ccon3)c(C)c2c1,1,2,42*,?,.,20,
CCc1nccn1S(=O)(=O)c1ccc(OC)c(C)c1C,-2,-2,34*,1,0,-11,
SMILES,HSP90 inh,p-CIP stab down,NALP1 inh,HSF1 activator,Hsp70 act,HSF1 inhib,others
COc1ccc(-c2cc(-c3ccc(C)cc3)n[nH]2)c(O)c1,-2,-5,0,31,.,8,
O=C(CN1CCCc2ccccc21)N/N=C/c1ccc(O)cc1O,11,-1,19,16,0,-3,
CCCN1C(=O)SC(CC(=O)Nc2ccccc2)C1=O (configuration not stated),1,-18,27,-2,0,-11,
C#CCN(CC=C)C(=O)C1CCC(=O)N(CCCc2ccccc2)C1 (configuration not stated),-2,5,16,2,.,0,
O=[N+]([O-])/C=C\c1ccc(N2CCOCC2)cc1,.,.,.,28,.,9,
CCOc1cc(/C=N/NC(=O)CNc2cccc(C)c2)ccc1OC(=O)c1ccccc1,0,-1,9,-5,0,-1,
CCCCNC(=S)NNc1c(Cl)cc(Cl)cc1Cl,4,-17,5,-78,0,-72*,
COc1ccc(Cl)cc1N1C(=O)C2CCCN2C1c1ccc(F)cc1 (configuration not stated),-2,-3,37,2,0,3,
CCCCNC(=O)Nc1nnc(C(C)(C)C)s1,1,-8,15,56*,.,27,
CN(CC(=O)Nc1cccc(F)c1)CC(=O)Nc1cccc(S(N)(=O)=O)c1,1,-6,.,-80,.,-72*,
c1ccc2c(CSc3nnc(-c4ccncc4)o3)cccc2c1,5,-12,-18,59*,0,35,
CC(C)(C)c1ccc(-n2nc(C#N)c(Cl)cc2=O)cc1,0,21,-14,153*,16*,152,Hsp70 act DR=i
CC1C/C(=C/c2ccncc2)C(=O)/C(=C/c2ccncc2)C1 (configuration not stated),4,-10,3,32,178*,30,Hsp70 act DR=+
O=C(COC(=O)Cc1c(Cl)cccc1Cl)Nc1ccc(OC(F)(F)F)cc1,-4,-7,-9,-86,0,-84*,
CC[n+]1c(/C=C2\Sc3ccccc3N2C)ccc2cccc(C)c21,-2,-447,100*,-11,8.9*,?,Hsp70 act DR=i
O=C(Nc1nncs1)c1cc2c(s1)CCC2,-1,16,-5,25,0,25,
O=C(NCC1COc2ccccc2O1)C1CCCN(S(=O)(=O)c2cnc[nH]2)C1 (configuration not stated),-1,4,.,17,5.8*,-1,Hsp70 act DR=i
COc1ccccc1OCC(=O)Nc1ccc(S(=O)(=O)N(C)c2ccccc2)cc1,7,-25,6,3,.,-2,
NC(=O)C[N+]1(CC#CC(O)(c2ccccc2)c2ccccc2)CCCC1,4,-7,20,-75,0,-69*,
O=C(Nc1ccc2c(c1)OCCO2)c1cccc(Cl)c1,3,2,17,23,.,30,
Cc1nc(-c2ccc(NC(=O)Cc3ccccc3)cc2)cs1,-2,1,28,57*,.,29,
